Test results reported in PubChem BioAssay (NCI).
This is part of a sample that, as a whole, favours compounds with a hit. Of some 79,000 tested, about 15% had one in any assay. Active and inactive are the calls of the source. No stated cut-off is given here; in the data, active means growth inhibition above about 70%; inactive means the rest.

Assays:
[1] = NCI Yeast Anticancer Drug Screen. Data for the mlh1 strain (AID 171);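 further: 0% = growth of vehicle-treated control cultures of the same strain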; settings: S. cerevisiae mlh1 strain growth inhibition, stronger effect = higher value
In short: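 Inhibition values reflect reduced yeast growth in the presence of compound, referenced to vehicle controls, using a strain chosen for its alteration in DNA repair or cell cycle control.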

[2] = NCI Yeast Anticancer Drug Screen. Data for the sgs1 strain (AID 173);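 further: 0% = growth of vehicle-only control cultures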; settings: S. cerevisiae sgs1 mutant, stronger effect = higher value
In short: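 Vehicle-treated cultures served as reference for growth inhibition of a yeast strain altered in DNA damage repair or cell cycle control after compound exposure.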

[3] = NCI Yeast Anticancer Drug Screen. Data for the mlh1 rad18 strain (AID 175); settings: S. cerevisiae mlh1 rad18 strain growth inhibition, stronger effect = higher value
In short: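 Inhibition values reflect reduced growth of mutant yeast versus vehicle-treated controls following compound exposure; the mutations affect DNA damage repair.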

[4] = NCI Yeast Anticancer Drug Screen. Data for the rad18 strain (AID 177); settings: S. cerevisiae rad18 mutant growth inhibition, stronger effect = higher value
In short: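 Steps: expose repair-mutant yeast to compound; measure growth; express as inhibition relative to vehicle control.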

[5] = NCI Yeast Anticancer Drug Screen. Data for the rad52 strain (AID 147);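 further: 0% = growth of vehicle-treated control cultures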; settings: S. cerevisiae rad52 mutant growth inhibition, stronger effect = higher value
In short: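 Inhibition of yeast growth, referenced to vehicle controls, was the measured output for a strain with defective DNA damage repair.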

[6] = NCI Yeast Anticancer Drug Screen. Data for the wt1 strain (AID 149);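 further: 0% = growth of vehicle-treated wt1 cultures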; settings: S. cerevisiae wt1 strain (SPY 50644) growth inhibition, stronger effect = higher value
In short: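 Growth inhibition read against vehicle controls after compound exposure of the wt1 yeast strain.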

[7] = NCI Yeast Anticancer Drug Screen. Data for the rad50EPP+ strain (AID 151);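 further: 0% = growth of vehicle-treated control cultures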; settings: S. cerevisiae rad50 mutant strain, stronger effect = higher value
In short: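 Genetically defined yeast (rad50EPP+, DNA damage repair alteration) is grown with compound, and inhibition of growth is expressed relative to vehicle-treated controls.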

[8] = NCI Yeast Anticancer Drug Screen. Data for the mgt1 strain (AID 153); settings: S. cerevisiae mgt1 mutant growth inhibition, stronger effect = higher value
In short: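 In the mgt1 strain, test compounds were added and growth inhibition was determined relative to vehicle-treated controls.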

[9] = NCI Yeast Anticancer Drug Screen. Data for the rad50 strain (AID 155);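 further: 0% = growth of vehicle-only cultures of the same strain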; settings: S. cerevisiae rad50 strain growth inhibition, stronger effect = higher value
In short: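 Readout: growth inhibition relative to vehicle-treated cultures. Compound exposure was carried out in a genetically defined yeast strain deficient in DNA damage repair.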

[10] = NCI Yeast Anticancer Drug Screen. Data for the mec2-1 strain (AID 157); settings: S. cerevisiae mec2-1 strain, stronger effect = higher value
In short: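 Each compound was tested on mec2-1 yeast, a strain altered in DNA damage repair or cell cycle control. Growth inhibition is reported relative to vehicle.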

[11] = NCI Yeast Anticancer Drug Screen. Data for the sgs1 mgt1 strain (AID 161);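 further: 0% = growth of cultures given vehicle only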; settings: S. cerevisiae sgs1 mgt1 strain, stronger effect = higher value
In short: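 Inhibition of yeast growth, normalised to vehicle-treated controls, is reported for a strain bearing genetic alterations in DNA damage repair.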

[12] = NCI Yeast Anticancer Drug Screen. Data for the CLN2oe strain (AID 163);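 further: 0% = growth of vehicle-only control cultures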; settings: S. cerevisiae CLN2oe strain, stronger effect = higher value
In short: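 First, the altered yeast strain was treated with each compound; second, its growth was measured; finally, inhibition was derived by comparison with vehicle controls.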

[13] = NCI Yeast Anticancer Drug Screen. Data for the cln2 rad14 strain (AID 165);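 further: 0% = growth equal to vehicle treated cultures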; settings: S. cerevisiae cln2 rad14 strain, stronger effect = higher value
In short: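 Test compounds were added to cln2 rad14 yeast cultures; inhibition of growth was then determined by comparison with vehicle treatment.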

[14] = NCI Yeast Anticancer Drug Screen. Data for the bub3 strain (AID 167); settings: S. cerevisiae bub3 mutant strain, stronger effect = higher value
In short: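 Readout: yeast growth inhibition, expressed relative to vehicle-only wells. The test organism is a mutant strain from a panel with lesions in DNA repair or checkpoint genes.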

[15] = NCI Yeast Anticancer Drug Screen. Data for the wt2 strain (AID 169);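 further: 0% = growth of vehicle-treated yeast cultures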; settings: S. cerevisiae wt2 strain growth inhibition, stronger effect = higher value
In short: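 The panel's yeast strains carry defined changes in DNA repair or cell cycle genes. Each strain is grown with compound, and growth loss is scored relative to vehicle.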

[16] = at 5.0 µM (retest, dose inferred, filed as 0.5)
[17] = at 50.0 µM (retest, dose inferred, filed as 5.0)

Measured: growth inhibition

O=C(NNc1ccnc2cc(Cl)ccc12)/C(=C\c1ccccc1Cl)NC(=O)c1ccccc1
inactive: [1]; at 1.2 µM -1% | [1]; at 3.7 µM 0% | [1]; at 11.0 µM 7% | [1]; at 33.0 µM 26% | [1]; at 100.0 µM 24% | [2]; at 1.2 µM 1% | [2]; at 3.7 µM 6% | [2]; at 11.0 µM 13% | [2]; at 33.0 µM 38% | [2]; at 100.0 µM 38% | [3]; [16] -13% | [3]; [17] 7% | [4]; at 1.2 µM -1% | [4]; at 3.7 µM 10% | [4]; at 11.0 µM 34% | [4]; at 33.0 µM 64% | [4]; at 100.0 µM 67%
active: [3]; at 50.0 µM 90.1%

O=C(N=Nc1ccccc1Cl)NNc1ccccc1Cl
inactive: [5]; at 1.2 µM 25% | [5]; at 3.7 µM 19% | [5]; at 11.0 µM 13% | [5]; at 33.0 µM 28% | [5]; at 100.0 µM 26% | [6]; at 1.2 µM 4% | [6]; at 3.7 µM 2% | [6]; at 11.0 µM 0% | [6]; at 33.0 µM 5% | [6]; at 100.0 µM 6% | [7]; at 1.2 µM 17% | [7]; at 3.7 µM 19% | [7]; at 11.0 µM 26% | [7]; at 33.0 µM 39% | [7]; at 100.0 µM 20% | [8]; at 1.2 µM -5% | [8]; at 3.7 µM -5% | [8]; at 11.0 µM 3% | [8]; at 33.0 µM -18% | [8]; at 100.0 µM -2% | [9]; at 1.2 µM 8% | [9]; at 3.7 µM 8% | [9]; [16] -15% | [9]; at 11.0 µM -15% | [9]; at 33.0 µM 14% | [9]; [17] 16% | [9]; at 50.0 µM 44.5% | [9]; at 100.0 µM 13% | [10]; at 1.2 µM -1% | [10]; at 3.7 µM 1% | [10]; [16] -15% | [10]; at 11.0 µM 7% | [10]; at 33.0 µM 6% | [10]; [17] 38% | [10]; at 50.0 µM 21.1% | [10]; at 100.0 µM 12% | [11]; [16] -18% | [11]; [17] 8% | [11]; at 50.0 µM 26.8% | [12]; at 1.2 µM 7% | [12]; at 3.7 µM -3% | [12]; at 11.0 µM 6% | [12]; at 33.0 µM 22% | [12]; at 100.0 µM 27% | [13]; [16] -25% | [13]; [17] 45% | [13]; at 50.0 µM 47.1% | [14]; at 1.2 µM 2% | [14]; at 3.7 µM 18% | [14]; [16] -40% | [14]; at 11.0 µM 13% | [14]; at 33.0 µM 15% | [14]; [17] 69% | [14]; at 50.0 µM 49.1% | [14]; at 100.0 µM 11% | [15]; at 1.2 µM 0% | [15]; at 3.7 µM 0% | [15]; at 11.0 µM 3% | [15]; at 33.0 µM 7% | [15]; at 100.0 µM 8% | [1]; at 1.2 µM 0% | [1]; at 3.7 µM -4% | [1]; at 11.0 µM 2% | [1]; at 33.0 µM 5% | [1]; at 100.0 µM 4% | [3]; [16] -7% | [3]; [17] 41% | [3]; at 50.0 µM 21.6% | [4]; at 1.2 µM 16% | [4]; at 3.7 µM 13% | [4]; at 11.0 µM 8% | [4]; at 33.0 µM 3% | [4]; at 100.0 µM 7%

c1ccc2c(c1)sc1cc3ccncc3cc12
active: [5]; at 33.0 µM 94% | [5]; at 100.0 µM 98% | [6]; at 100.0 µM 94% | [7]; at 33.0 µM 94% | [7]; at 100.0 µM 99% | [8]; at 100.0 µM 94% | [9]; [16] 93% | [9]; at 33.0 µM 89% | [9]; [17] 94% | [9]; at 50.0 µM 97.7% | [9]; at 100.0 µM 98% | [10]; [17] 96% | [10]; at 50.0 µM 98.2% | [10]; at 100.0 µM 89% | [11]; [17] 93% | [11]; at 50.0 µM 98.1% | [12]; at 100.0 µM 91% | [13]; [17] 96% | [13]; at 50.0 µM 96.2% | [14]; [17] 95% | [14]; at 50.0 µM 97.3% | [14]; at 100.0 µM 94% | [15]; at 100.0 µM 91% | [1]; at 100.0 µM 95% | [2]; at 100.0 µM 97% | [3]; [17] 94% | [3]; at 50.0 µM 97.4% | [4]; at 100.0 µM 97%
inactive: [5]; at 1.2 µM -2% | [5]; at 3.7 µM 7% | [5]; at 11.0 µM 17% | [6]; at 1.2 µM -7% | [6]; at 3.7 µM -4% | [6]; at 11.0 µM -9% | [6]; at 33.0 µM 17% | [7]; at 1.2 µM 7% | [7]; at 3.7 µM 21% | [7]; at 11.0 µM 63% | [8]; at 1.2 µM -2% | [8]; at 3.7 µM -3% | [8]; at 11.0 µM -2% | [8]; at 33.0 µM 11% | [9]; at 1.2 µM -6% | [9]; at 3.7 µM 7% | [9]; at 11.0 µM 29% | [10]; at 1.2 µM 1% | [10]; at 3.7 µM -1% | [10]; [16] 15% | [10]; at 11.0 µM 11% | [10]; at 33.0 µM 8% | [11]; [16] 12% | [12]; at 1.2 µM -2% | [12]; at 3.7 µM 0% | [12]; at 11.0 µM 7% | [12]; at 33.0 µM 26% | [13]; [16] 16% | [14]; at 1.2 µM -12% | [14]; at 3.7 µM -7% | [14]; [16] -4% | [14]; at 11.0 µM 0% | [14]; at 33.0 µM 19% | [15]; at 1.2 µM -4% | [15]; at 3.7 µM -2% | [15]; at 11.0 µM -3% | [15]; at 33.0 µM 10% | [1]; at 1.2 µM 6% | [1]; at 3.7 µM -6% | [1]; at 11.0 µM -1% | [1]; at 33.0 µM 19% | [2]; at 1.2 µM -2% | [2]; at 3.7 µM -7% | [2]; at 11.0 µM -7% | [2]; at 33.0 µM 34% | [3]; [16] 8% | [4]; at 1.2 µM -3% | [4]; at 3.7 µM -1% | [4]; at 11.0 µM 5% | [4]; at 33.0 µM 22%
